# Measurements as given in PubChem BioAssay AID1508601 (ICCB-Longwood Screening Facility, Harvard Medical School, 2020).
# Where “and” joins values, the source holds several entries; their conditions need not be identical. Equal values may be shown once. The campaign covered roughly 5,700 compounds. About 85 (1%) were called active. The sample holds actives, similar compounds and a random draw of the others, so the mix is not that of the screen. No stated cut-off is given here; in the data, active means p53-positive nuclei above about 36% (passing the limit was not always enough); inactive means the rest. Some compounds were tested as several samples or in several runs, with calls that do not always agree.
# Legend:
# [1] = p53 stabilisation in HPV-positive human cells, imaging, p53-positive nuclei imaging, 24 h, 48 h (AID 1508601); details: 24/48 h
# [2] = molecular target: Cellular tumor antigen p53 (Homo sapiens) (UniProt P04637); experiment: as above; details: 24/48 h, stronger effect = higher value
# [3] = measured here: cell number at 24 h, Library stock concentration: 10 mM
# [4] = measured here: cell number at 48 h, Library stock concentration: 10 mM
# [5] = Library stock concentration: 10 mM
# [6] = measured here: p53 positive nuclei at 24 h, Library stock concentration: 10 mM
# [7] = measured here: cell number at 24 h, concentration not given here
# [8] = measured here: cell number at 48 h, concentration not given here
# [9] = measured here: p53 positive nuclei at 24 h, concentration not given here
# Chain of Cellular tumor antigen p53 (Homo sapiens) (P04637 whole entry, looked up): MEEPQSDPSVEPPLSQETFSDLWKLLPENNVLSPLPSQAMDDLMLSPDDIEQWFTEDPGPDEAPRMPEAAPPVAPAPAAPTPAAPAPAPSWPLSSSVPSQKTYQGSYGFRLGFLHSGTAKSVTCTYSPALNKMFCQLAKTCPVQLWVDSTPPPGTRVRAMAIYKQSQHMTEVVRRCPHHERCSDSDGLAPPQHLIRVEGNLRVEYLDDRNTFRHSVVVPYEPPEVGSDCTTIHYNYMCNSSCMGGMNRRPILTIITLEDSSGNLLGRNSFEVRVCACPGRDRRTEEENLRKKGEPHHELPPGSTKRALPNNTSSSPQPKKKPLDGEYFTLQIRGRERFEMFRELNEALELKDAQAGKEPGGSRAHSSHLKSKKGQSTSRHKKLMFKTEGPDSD
smiles,measurement,setting,value
C=C1C(=O)OC(CCCCCCCC)C1C(=O)O (stereo unspecified),"nuclei count, normalised","[1]; measured here: cell number at 24 h, Library stock concentration: 500 nM",115%
same,"nuclei count, normalised","[1]; measured here: cell number at 24 h, Library stock concentration: 1.5 uM",107%
same,"nuclei count, normalised","[1]; measured here: cell number at 24 h, Library stock concentration: 4.6 uM",111%
same,"nuclei count, normalised","[1]; measured here: cell number at 24 h, Library stock concentration: 13.7 uM",112%
same,"nuclei count, normalised","[1]; measured here: cell number at 24 h, Library stock concentration: 41 uM",108%
same,"nuclei count, normalised","[1]; measured here: cell number at 24 h, Library stock concentration: 123 uM",110%
same,"nuclei count, normalised","[1]; measured here: cell number at 24 h, Library stock concentration: 370 uM",116%
same,"nuclei count, normalised","[1]; measured here: cell number at 24 h, Library stock concentration: 1.111 mM",116%
same,"nuclei count, normalised","[1]; measured here: cell number at 24 h, Library stock concentration: 3.333 mM",114%
same,"nuclei count, normalised",[1]; [3],106%
same,"nuclei count, normalised","[1]; measured here: cell number at 48 h, Library stock concentration: 500 nM",112%
same,"nuclei count, normalised","[1]; measured here: cell number at 48 h, Library stock concentration: 1.5 uM",108%
same,"nuclei count, normalised","[1]; measured here: cell number at 48 h, Library stock concentration: 4.6 uM",109%
same,"nuclei count, normalised","[1]; measured here: cell number at 48 h, Library stock concentration: 13.7 uM",110%
same,"nuclei count, normalised","[1]; measured here: cell number at 48 h, Library stock concentration: 41 uM",105%
same,"nuclei count, normalised","[1]; measured here: cell number at 48 h, Library stock concentration: 123 uM",108%
same,"nuclei count, normalised","[1]; measured here: cell number at 48 h, Library stock concentration: 370 uM",116%
same,"nuclei count, normalised","[1]; measured here: cell number at 48 h, Library stock concentration: 1.111 mM",114%
same,"nuclei count, normalised","[1]; measured here: cell number at 48 h, Library stock concentration: 3.333 mM",112%
same,"nuclei count, normalised",[1]; [4],107%
same,"p53-positive nuclei, normalised",[2]; Library stock concentration: 500 nM,0.247% (inactive)
same,"p53-positive nuclei, normalised",[2]; Library stock concentration: 1.5 uM,-0.0382% (inactive)
same,"p53-positive nuclei, normalised",[2]; Library stock concentration: 4.6 uM,-0.0805% (inactive)
same,"p53-positive nuclei, normalised",[2]; Library stock concentration: 13.7 uM,-0.0825% (inactive)
same,"p53-positive nuclei, normalised",[2]; Library stock concentration: 41 uM,0.00899% (inactive)
same,"p53-positive nuclei, normalised",[2]; Library stock concentration: 123 uM,-0.155% (inactive)
same,"p53-positive nuclei, normalised",[2]; Library stock concentration: 370 uM,0.0153% (inactive)
same,"p53-positive nuclei, normalised",[2]; Library stock concentration: 1.111 mM,-0.0515% (inactive)
same,"p53-positive nuclei, normalised",[2]; Library stock concentration: 3.333 mM,0.104% (inactive)
same,"p53-positive nuclei, normalised",[2]; [5],0.0835% (inactive)
same,"p53-positive nuclei, normalised","[2]; measured here: p53 positive nuclei at 24 h, Library stock concentration: 500 nM",-0.115%
same,"p53-positive nuclei, normalised","[2]; measured here: p53 positive nuclei at 24 h, Library stock concentration: 1.5 uM",0.12%
same,"p53-positive nuclei, normalised","[2]; measured here: p53 positive nuclei at 24 h, Library stock concentration: 4.6 uM",-0.0584%
same,"p53-positive nuclei, normalised","[2]; measured here: p53 positive nuclei at 24 h, Library stock concentration: 13.7 uM",-0.0585%
same,"p53-positive nuclei, normalised","[2]; measured here: p53 positive nuclei at 24 h, Library stock concentration: 41 uM",0.0028%
same,"p53-positive nuclei, normalised","[2]; measured here: p53 positive nuclei at 24 h, Library stock concentration: 123 uM",-0.115%
same,"p53-positive nuclei, normalised","[2]; measured here: p53 positive nuclei at 24 h, Library stock concentration: 370 uM",-0.0115%
same,"p53-positive nuclei, normalised","[2]; measured here: p53 positive nuclei at 24 h, Library stock concentration: 1.111 mM",0.0471%
same,"p53-positive nuclei, normalised","[2]; measured here: p53 positive nuclei at 24 h, Library stock concentration: 3.333 mM",0.103%
same,"p53-positive nuclei, normalised",[2]; [6],-0.112%
O=C(CCCCCCC(=O)Nc1ccccc1)NO,"nuclei count, normalised","[1]; measured here: cell number at 24 h, Library stock concentration: 80 uM",112%
same,"nuclei count, normalised","[1]; measured here: cell number at 24 h, Library stock concentration: 400 uM",108% and 112%
same,"nuclei count, normalised","[1]; measured here: cell number at 24 h, Library stock concentration: 2 mM",91.7% and 119%
same,"nuclei count, normalised","[1]; measured here: cell number at 24 h, Library stock concentration: 3.33 mM",78.1%
same,"nuclei count, normalised",[1]; [3],48.6% and 60.7%
same,"nuclei count, normalised",[1]; [7],97.6%
same,"nuclei count, normalised","[1]; measured here: cell number at 48 h, Library stock concentration: 80 uM",108% and 95.5%
same,"nuclei count, normalised","[1]; measured here: cell number at 48 h, Library stock concentration: 400 uM",95.7% and 94.9%
same,"nuclei count, normalised","[1]; measured here: cell number at 48 h, Library stock concentration: 2 mM",94.4% and 101%
same,"nuclei count, normalised","[1]; measured here: cell number at 48 h, Library stock concentration: 3.33 mM",74.5%
same,"nuclei count, normalised",[1]; [4],30.2% and 39.7%
same,"nuclei count, normalised",[1]; [8],95.7%
same,"p53-positive nuclei, normalised",[2]; Library stock concentration: 80 uM,0.114% (inactive) and -0.578% (inactive)
same,"p53-positive nuclei, normalised",[2]; Library stock concentration: 400 uM,-0.0686% (inactive) and -0.456% (inactive)
same,"p53-positive nuclei, normalised",[2]; Library stock concentration: 2 mM,1.4% (inactive) and -0.595% (inactive)
same,"p53-positive nuclei, normalised",[2]; Library stock concentration: 3.33 mM,4.65% (inactive)
same,"p53-positive nuclei, normalised",[2]; [5],53.5% (active) and 27.2% (inactive)
same,"p53-positive nuclei, normalised",[2]; concentration not given here,0.0822% (inactive)
same,"p53-positive nuclei, normalised","[2]; measured here: p53 positive nuclei at 24 h, Library stock concentration: 80 uM",0.178% and -0.162%
same,"p53-positive nuclei, normalised","[2]; measured here: p53 positive nuclei at 24 h, Library stock concentration: 400 uM",-0.0144% and -0.0685%
same,"p53-positive nuclei, normalised","[2]; measured here: p53 positive nuclei at 24 h, Library stock concentration: 2 mM",2.42% and 0.0577%
same,"p53-positive nuclei, normalised","[2]; measured here: p53 positive nuclei at 24 h, Library stock concentration: 3.33 mM",8.5%
same,"p53-positive nuclei, normalised",[2]; [6],65.2% and 32.1%
same,"p53-positive nuclei, normalised",[2]; [9],0.00812%
Cc1ccc(NC(=O)CCCCCC(=O)Nc2ccccc2N)cc1,"nuclei count, normalised",[1]; [7],111%
same,"nuclei count, normalised",[1]; [8],104%
same,"p53-positive nuclei, normalised",[2]; concentration not given here,-0.139% (inactive)
same,"p53-positive nuclei, normalised",[2]; [9],-0.0721%
Nc1ccccc1NC(=O)CCCCCCC(=O)Nc1ccccc1,"nuclei count, normalised",[1]; [7],102%
same,"nuclei count, normalised",[1]; [8],99.7%
same,"p53-positive nuclei, normalised",[2]; concentration not given here,-0.185% (inactive)
same,"p53-positive nuclei, normalised",[2]; [9],-0.135%
O=C(Nc1ccc2nccnc2c1)c1csc(Cc2ccccc2)n1,"nuclei count, normalised",[1]; [7],101%
same,"nuclei count, normalised",[1]; [8],102%
same,"p53-positive nuclei, normalised",[2]; concentration not given here,0.478% (inactive)
same,"p53-positive nuclei, normalised",[2]; [9],0.426%
